Molecules are shown by their SMILES. Where “and” joins values, the source holds several entries; their conditions need not be identical. Equal values may be shown once. Records with an inconclusive call do not appear. Calls of active or inactive are those of the source. Unless noted, calls come from the whole dose curve; as a rule, active = well fitted curve in the direction sought with a large enough effect; inconclusive = small, poorly fitted or top-dose-only effect, or another doubt; inactive = no such curve, though single readings can be large; an effect the other way counts as inactive or inconclusive. Starred links: 1 amine or outer side, 2 acyl side, 3 side chain; linkers in the order of their positions; H or OH if unused. Positions of bridges follow the written chain, without caps; N, C: chain ends. Non-standard residues stand in square brackets, D forms with d. Residues, ends and D or L forms follow the SMILES beside them. Chains are numbered I, II in the order given. Actinocin(9to1) = Cc1c2oc3c(C)ccc(C(=O)[*:1])c3nc-2c(C(=O)[*:2])c(N)c1=O; NMeV = CN[CH](C(=O)O)C(C)C; Sar = CNCC(=O)O

Consider 13 compounds from PubChem BioAssay (NCATS).

Experiment [1] is described as follows: High-throughput drug toxicity screening in the BPDCN cell line Gen2.2 (AID 1224824; call rule not given here;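 note: cells exposed to compounds for 48 h before reading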). The following applies: Gen2.2 BPDCN cells; at 45.8 µM (top of the series) unless noted. A digest of the protocol:
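CellTiter-Glo luminescence read after 48 h compound exposure at 37 C defines viability; percent activity set with DMSO as 100% and bortezomib (9.2 uM final) as 0%. 500 exponentially growing cells per well, RPMI plus 10% FBS.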

The nature of experiment [2]: High-throughput drug toxicity screening in the BPDCN cell line Cal-1 (AID 1224825; call rule not given here). Conditions: Cal-1 BPDCN cell viability, qHTS; at 45.8 µM (top of the series) unless noted. Summed up:
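Exponentially growing Cal-1 cells, 500 per well in phenol red-free RPMI with 10% FBS, were exposed to compounds for 48 h at 37 °C, 5% CO2. Viability was read by CellTiter-Glo luminescence and normalised to DMSO (100%) and 9.2 uM bortezomib (0%).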
In general terms: qHTS replaces the single test concentration by a dilution series.

A short description of experiment [3]: qHTS assay for measurement of the activity of small molecule inhibitors on Zika virus induced Caspase-3 activity in human iPSC derived neural progenitor cells (hNPCs) (AID 1224857). Note: % of control where 0% means no effect; nearly all actives have a fitted effect of over 65% in size. Summed up: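 hNPCs seeded 350 cells/well, cultured 16–20 h; compounds added 1 h before ZIKV (2 FFU/cell), 37 C 6 h. Caspase-Glo 3/7 luminescence after 30 min RT; % inhibition from induction scaled to uninfected (0%) and infected (100%) wells.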

A short description of experiment [4]: qHTS Screen of the MIPE 4.0 Collection Against Ewings Sarcoma (RDES) (AID 1259252). Note: nearly all actives have a fitted effect of over 35% in size. Note: potency is the fitted concentration of half-maximal effect. A digest of the protocol: (§1)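 Here, cells in 5% FBS RPMI were exposed for two days (48 h) to compound dilutions added four hours after plating. ATP-based CellTiter-Glo luminescence measured viability, normalized to vehicle and no-cell blanks.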
Experiment [5] is described as follows: qHTS Screen of the MIPE 4.0 Collection Against Ewings Sarcoma (TC71) (AID 1259253). Note: nearly all actives have a fitted effect of over 40% in size. Note: potency is the fitted concentration of half-maximal effect. Summed up:
as §1

Experiment [6] is described as follows: qHTS Screen of the MIPE 4.0 Collection Against Ewings Sarcoma (EW8) (AID 1259255).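 For viability: 100% = DMSO-treated cells and 0% = medium-only wells without cells.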 Note: nearly all actives have a fitted effect of over 35% in size. Note: potency is the fitted concentration of half-maximal effect. Summed up:
as §1

Experiment [7] is described as follows: qHTS Screen of the MIPE 4.0 Collection Against Ewings Sarcoma (TC32) (AID 1259256). Note: nearly all actives have a fitted effect of over 45% in size. Note: potency is the fitted concentration of half-maximal effect. Summed up: as §1
Experiment [8] can be described thus: P-glycoprotein substrates identified in KB-3-1 adenocarcinoma cell line, qHTS therapeutic library screen (AID 1346986). Note: nearly all actives have a fitted effect of over 60% in size.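 Note: potency is the fitted concentration of half-maximal effect; potency is for cytotoxicity meaning loss of cell viability.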 A digest of the protocol:
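KB-3-1 parental cells and P-gp-overexpressing KB-8-5-11 (colchicine omitted during assay) plated at 500 cells/well, dosed in dose-response, incubated 72 h at 37 degree C. CellTiter-Glo luminescence read; KB-8-5-11 also tested with tariquidar.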

Experiment [9] can be described thus: P-glycoprotein substrates identified in KB-8-5-11 adenocarcinoma cell line, qHTS therapeutic library screen (AID 1346987). Note: nearly all actives have a fitted effect of over 65% in size. Note: potency is the fitted concentration of half-maximal effect. A digest of the protocol:
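P-gp-mediated resistance screen: KB-8-5-11 cells treated 72 h with compounds in dose-response. CellTiter-Glo viability.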

A short description of experiment [10]: qHTS assay for measurement of the activity of small molecule inhibitors on Zika virus induced Caspase-3 activity in human astrocytoma cells (AID 1224859).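 Note: plate controls were ZIKV-infected untreated cells for no effect and uninfected cells for full effect.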 Summed up:
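Luminescence read-out (Caspase-Glo 3/7, 30 min RT) of caspase activity in SNB-19 cells infected 6 h with ZIKV, 2 FFU/cell, after 1 h compound pretreatment; % inhibition from induction normalised to uninfected (0%) and infected (100%) wells.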

`Cc1ccccc1C(=O)Nc1ccc(C(=O)N2CCCC(O)c3cc(Cl)ccc32)c(C)c1` (stereo not drawn): the cell viability, % of control (lower = more cytotoxic) in experiment [1] came to 129%. The viability (% of control) in experiment [2] came out at 104%. Moreover, the Potency entry in experiment [3], in experiment [4], in experiment [5], in experiment [6], in experiment [7] and in experiment [8] was “inactive” in each case. In addition, the Potency result in experiment [9] is “inactive”.

Consider `c1cncc(CN2CCC(n3ncc4c(N5CCOCC5)nc(-c5ccc6[nH]ccc6c5)nc43)CC2)c1`, for which, in [1], the cell viability, % of control (lower = more cytotoxic) amounted to 12.4%. Moreover, in experiment [2], the viability (% of control) was 9.02%. Also, the Potency entry in experiment [3] is “inactive”. The Potency in experiment [4] is 13.2 µM (active); in experiment [5], 13.2 µM (active); in [6], 6.62 µM (active); in experiment [9] it was 469 nM (active) and 2.31 µM (active).

Consider `CC(C=CC=C(C)C=CC1=C(C)CCCC1(C)C)=CC=CC=C(C)C=CC=C(C)C=CC1=C(C)CCCC1(C)C`, for which the cell viability, % of control (lower = more cytotoxic) in experiment [1] amounted to 8%. Also, in experiment [2], the viability (% of control) is 10%. In addition, the Potency entry in [3] and in experiment [9] was “inactive” in each case. In addition, the Potency in experiment [4] is 8.33 µM (active); in [5] it was 18.7 µM (active); in experiment [6] it was 14.8 µM (active).

With `COc1cc(OC)c(NC(=O)Nc2cc(C)on2)cc1Cl`, in experiment [1], the cell viability, % of control (lower = more cytotoxic) was 187%. Besides, the viability (% of control) in [2] stood at 80.9%. The Potency entry in experiment [3], in experiment [4], in experiment [5], in experiment [6], in experiment [7] and in [9] was “inactive” in each case.

With `CN(N=O)C(=O)N[C@H]1C(O)OC(CO)[C@@H](O)[C@H]1O` (stereo partly drawn), the cell viability, % of control (lower = more cytotoxic) in [1] was determined as 97.4%. In addition, in experiment [2], the viability (% of control) amounted to 96.8%. Moreover, the Potency entry in experiment [3], in experiment [4], in [5], in experiment [6], in experiment [7] and in [9] was “inactive” each time.

As to `COc1cc2c(cc1O)CCC1C2CC[C@@]2(C)C1CC[C@@H]2O` (stereo partly drawn), in experiment [1], the cell viability, % of control (lower = more cytotoxic) came to 95.2%. The viability (% of control) in experiment [2] was determined as 10.9%. Also, the Potency result in experiment [3] and in experiment [10] was “inactive” in each case. Further, the Potency is 7.43 µM (active) in experiment [4], 3.32 µM (active) in [6], 2.64 µM (active) in [7] and 1.32 µM (active) in experiment [9].

In the case of `CCOC(=O)[C@@H](N)Cc1ccc(-c2cc(O[C@H](c3ccc(Cl)cc3-n3ccc(C)n3)C(F)(F)F)nc(N)n2)cc1`, in [1], the cell viability, % of control (lower = more cytotoxic) was 10.1%. Further, in experiment [2], the viability (% of control) came out at 16.2%. Moreover, the Potency entry in experiment [3], in experiment [10] and in experiment [9] was “inactive” in each case. Further, the Potency in [4] and in experiment [6] was 26.4 µM (active) in each case.

`Nc1cccc2c1C(=O)N(C1CCC(=O)NC1=O)C2=O` (stereo not drawn): in experiment [1], the cell viability, % of control (lower = more cytotoxic) was 52.1%. For the same compound, the viability (% of control) in [2] amounted to 88.7%. Further, the Potency entry in experiment [3], in experiment [4], in experiment [6] and in experiment [9] was “inactive” in each case. The Potency in experiment [7] was 0.0042 µM (active).

Turning to `CCOc1cc2ncc(C#N)c(Nc3ccc(OCc4ccccn4)c(Cl)c3)c2cc1NC(=O)C=CCN(C)C`, the cell viability, % of control (lower = more cytotoxic) in experiment [1] was 4.27%. Further, in experiment [2], the viability (% of control) was 13.3%. Besides, the Potency result in [3] was “inactive”. Moreover, the values for the Potency in experiment [4], in experiment [6] and in [7] were 0.118 µM (active), 6.62 µM (active) and 2.96 µM (active), respectively.

With `Cc1c2oc3c(C)ccc(C(=O)NC4C(=O)NC(C(C)C)C(=O)N5CCCC5C(=O)N(C)CC(=O)N(C)C(C(C)C)C(=O)OC4C)c3nc-2c(C(=O)NC2C(=O)NC(C(C)C)C(=O)N3CCCC3C(=O)N(C)CC(=O)N(C)C(C(C)C)C(=O)OC2C)c(N)c1=O` (stereo not drawn) (I: TVP[Sar][NMeV] / II: TVP[Sar][NMeV]; ester I:1-I:C, II:1-II:C; linker I:N-II:N via Actinocin(9to1); configuration not given here), the cell viability, % of control (lower = more cytotoxic) in experiment [1] worked out at 2.59%. The viability (% of control) in experiment [2] is 1.96%. Also, the Potency entry in experiment [3], in [10], in [4] and in experiment [6] was “inactive” in each case. Moreover, the Potency in experiment [9] was 0.187 µM (active).

For `N#Cc1c(NC(=O)c2cccc3ccccc23)sc2c1CCCC2`, the cell viability, % of control (lower = more cytotoxic) in experiment [1] is 83.4%. Further, the viability (% of control) in experiment [2] stood at 9.83%. For the same compound, the Potency entry in experiment [3] and in experiment [10] was “inactive” throughout. For the same compound, the Potency is 0.296 µM (active) in experiment [4]; 0.469 µM (active) in [6]; 0.366 µM (active) in experiment [8]; 418 nM (active) and 291 nM (active) in [9].

In the case of `COc1cccc2c1C(=O)c1c(O)c3c(c(O)c1C2=O)C[C@@](O)(C(C)=O)C[C@H]3O[C@H]1C[C@H](N)[C@H](O)[C@H](C)O1`, in [1], the cell viability, % of control (lower = more cytotoxic) was found to be 3.75%. Further, the viability (% of control) in experiment [2] came out at 3.72%. Also, the Potency result in experiment [3] is “inactive”. The Potency in experiment [4] was 0.0418 µM (active); in experiment [5], 0.0662 µM (active); in experiment [6] it was 0.0526 µM (active); in [7], 0.0469 µM (active).

Turning to `CCc1ccc(C(=O)Nc2cc(CN3CCN(C)CC3)cc(C(F)(F)F)c2)cc1C#Cc1cnc2ccnn2c1`, the cell viability, % of control (lower = more cytotoxic) in experiment [1] worked out at 4.8%. Also, the viability (% of control) in experiment [2] worked out at 4.46%. Further, the Potency result in [3] was “inactive”. Also, the Potency was 20.9 µM (active) in [4]; 29.6 µM (active) in [5]; 16.6 µM (active) in experiment [6]; 14.8 µM (active) in experiment [7]; 4.11 µM (active) in experiment [8]; 8.33 µM (active) and 3.66 µM (active) in [9].
